High-throughput results deposited in PubChem by National Center for Advancing Translational Sciences (NCATS).
An excerpt weighted towards active compounds, which were near 15% of everything screened.
Pf growth 96h: P. falciparum growth inhibition at 96 hours | P. falciparum luciferase reporter growth, 96 h | Potency, µM (top dose mostly 28.7 µM), for the others: at the highest dose activity change, negative = inhibition, usual class: inhibitors | 320,000 compounds, 6.9% hits | AID 504834; further: potency means the concentration at half of the fitted maximal effect; on the % scale 0 is the no-effect control and ±100 the full control effect
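P. falciparum expressing integrated firefly luciferase grown in erythrocytes (2% hematocrit, 0.05% parasitemia final) with compounds for 96 hours at 37 C, 5% CO2. Growth inhibition read as loss of luminescence after adding luciferase detection reagent.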
HCMV antiviral: inhibitors of human cytomegalovirus; AID 1259415; 410,000 compounds, 4.5% hits; activity change, negative = inhibition, % at 57.5 µM; HFF cells, HCMV-luciferase reporter, 72 h; hits give low values; in the data active means activity change below about -60%; inconclusive means no clear call, values can overlap the other calls; inactive means above about -39%; further: on the % scale 0 is the no-effect control and ±100 the full control effect
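After 16 h attachment at 37C, HFF cells received test compound and HCMV-luciferase (1 PFU/cell); reporter luminescence read 72 h later, data normalized against buffer-only and known inhibitor Salinomycin.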
Sm TGR block: S. mansoni TGR enzyme inhibition; 360,000 compounds, 3% hits; purified TGR, DTNB reduction, TNB absorbance 405 nm; Q962Y6; Potency, µM (series often up to 114 µM), inactives show top-dose activity change, negative = inhibition, usual class: inhibitors; AID 485364; further: potency means the concentration at half of the fitted maximal effect; on the % scale 0 is the no-effect control and ±100 the full control effect; nearly all actives have a fitted effect of over 60% in size
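Kinetic colorimetric format: TGR-catalysed, NADPH-driven DTNB reduction monitored via TNB absorbance. Enzyme dispensed at 20 nM; compound exposure 15 min at room temperature before reaction start.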
SARS PLpro yeast: inhibitors of SARS-CoV papain-like protease in yeast; 330,000 compounds, 0.19% hits; S. cerevisiae expressing SARS-CoV PLpro, growth rescue; Potency, µM (series often up to 32.9 µM), for inactives: at the top dose activity, positive = growth rescue, hits mostly activators; calls by dose curve; further: potency means the concentration at half of the fitted maximal effect; 0% is about no effect; nearly all actives have a fitted effect of over 55% in size
Pf growth 48h: P. falciparum growth inhibition at 48 hours (one generation); P. falciparum luciferase growth in erythrocytes, 48 h; Potency, µM (series often up to 28.7 µM), for inactives: at the top dose activity change, negative = inhibition, actives largely listed as inhibitors; 310,000 compounds, 5.9% hits; AID 504832; further: potency means the concentration at half of the fitted maximal effect; on the % scale 0 is the no-effect control and ±100 the full control effect
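Luciferase-expressing parasites in RBCs, 2% Hct / 0.1% parasitemia final; RPMI 1640 + 0.5% Albumax; 37 C, 5% CO2, one generation; luminescence read-out, lower signal = inhibition.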
HCV inhibitor: HCV inhibition; Huh7.5.1 HCVcc-Cre infection, luciferase reporter, 44 h; Potency, µM (titrated, usually from 41.8 µM), for inactives: at the top dose activity change, negative = inhibition, usual class: inhibitors; 340,000 compounds, 3.4% hits; AID 651820; further: potency means the concentration at half of the fitted maximal effect; on the % scale 0 is the no-effect control and ±100 the full control effect
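Infectious HCVcc-Cre (~0.5 moi) was added to cells just after compound, with cells seeded 4 h earlier at 1,000 per well. Luciferase activity after 44 h culture reported infection; substrate was incubated 15 min at room temperature before reading.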
Active calls of the source: *; i = inactive; ? = inconclusive; . = no result shown; ! = not confirmed by another sample; [ ] = remark or other dose. Unless noted, the call rests on the fitted dose curve; in most records, active means well fitted curve in the direction sought with a large enough effect; inconclusive means small, poorly fitted or top-dose-only effect, or another doubt; inactive means no such curve, though single readings can be large; an effect the other way counts as inactive or inconclusive.

SMILES	Pf growth 96h	HCMV antiviral	Sm TGR block	SARS PLpro yeast	Pf growth 48h	HCV inhibitor
O=C(c1cc2ccccc2oc1=O)N(Cc1ccco1)Cc1cccs1	3%	-14	28µM*	-5%	-2%	-1%
Nn1c(SCC(=O)Nc2ccc(F)c(F)c2)nnc1C1CCCCC1	12µM*	-2	7%	15%	-28%	-2%
COc1cc(NC2CCCCC2O)c2nc(-c3ccc(Cl)cc3)ccc2c1 (stereo not given)	1.9µM*	58	5%	-2%	1.9µM*	?
CN(Cc1ccc2c(c1)CCCN2C)C(=O)[C@H]1O[C@@H](n2cnc3c(N)ncnc32)[C@H](O)[C@@H]1O	.	5	.	.	.	.
Cc1[nH]c2ccccc2c1/C=N/Nc1nc(Nc2ccc(F)cc2)nc(N2CCOCC2)n1	2.6µM*	-9	-3%	-9%	4.1µM*	8.9µM*!
CCCCn1c(SCC(=O)N2CCN(c3ccccc3)CC2)nc2ccsc2c1=O	5%	.	9%	-13%	?	.
COc1ccc(NC(=O)CSc2nnc(Cn3cnc([N+](=O)[O-])n3)n2C)cc1	16%	-8	5%	-3%	11%	1%
Cc1[nH]n(-c2ccccc2)c(=S)c1C=Nc1cccc([N+](=O)[O-])c1	9%	-12	79µM*	6%	15%	5%
CCOC(=O)C(NC(=O)c1ccccc1)(OCC1(CC)COC1)C(F)(F)F (stereo not given)	-4%	-3	-13%	4%	-27%	16%
CC1CC(C)CN(S(=O)(=O)c2ccc(C(=O)N(C)Cc3ccccc3)cc2)C1 (stereo not given)	.	-65*	.	1%	.	?
CCOC(=O)C(C)Sc1nc(-c2ccccn2)ncc1OC (stereo not given)	3.3µM*	-21	4%	4%	13µM*	?
O=C(NCc1ccccn1)[C@H]1[C@H](CO)[C@H]2Cn3c(cccc3=O)[C@@H]1N2CC1CCCCC1	.	-1	.	.	.	.
CN(C)CCNc1ccc(-c2nn(C)c(=O)c3ccccc23)cc1[N+](=O)[O-]	45%	3	.	1%	-3%	?
CC(=O)Nc1ccc(NC(=O)c2cc3c(=O)n(Cc4cccnc4)ccc3nc2C)cc1	.	8	-1%	.	.	.
Cc1ccc(C2(c3ccc(C)cc3)CC2C(=O)Nc2ccc([N+](=O)[O-])cc2O)cc1 (stereo not given)	0.66µM*	-102*	8%	-38%	0.83µM*	3.5µM*
Cc1nnc(SCc2cccc3ccccc23)s1	105%	-1	0%	-1%	62%	-69%
CC(=O)Nc1ccc(C(=O)OCC(=O)NC2CCCCCC2)cc1	.	-18	.	.	.	.
COc1ccc(CNc2nc(-c3ccc(OC)cc3)cc(C(F)(F)F)n2)cc1	.	-18	1%	.	.	.
Cc1cc(OCCN2CCC(Cc3ccccc3)CC2)ccc1[N+](=O)[O-]	-2%	44	3%	-19%	2%	-6%
Cc1csc2nc(-c3cccc(NC(=O)c4cccc(F)c4)c3)cn12	.	-26	0%	.	.	.
O=C1ON=C(c2ccc(Cl)cc2)/C1=C/c1ccc(O)cc1	20%	-100*	22µM*	0%	?	?
COc1ccc(C(=O)N(CC2CCCO2)C(C(=O)NCCC(C)C)c2ccc(C)cc2)cc1OC (stereo not given)	31%	-17	-10%	9%	?	1%
Cc1c(CC(=O)N2C[C@H]3C[C@@H](C2)c2cccc(=O)n2C3)c(=O)oc2c(C)c(O)ccc12	3%	13	-20%	1%	-8%	3%
CCOC(=O)c1c(C)[nH]c(C)c1S(=O)(=O)N1CCCC(C(=O)Nc2ccc(C)c(N(C)C)c2)C1 (stereo not given)	.	-6	-6%	.	.	.
CCCOc1ncnc2c1[nH]c1ccccc12	65%	-85*	2%	-19%	68%	?
SMILES	Pf growth 96h	HCMV antiviral	Sm TGR block	SARS PLpro yeast	Pf growth 48h	HCV inhibitor
Cc1nn(-c2ccccc2)c(Cl)c1C(=O)N1CCN(c2ncnc3c2cnn3-c2ccccc2)CC1	?	-105*	-18%	1%	?	2.2µM*
Cc1oc2c(C)c3oc(=O)c(CCC(=O)N4CCCCC4)c(C)c3cc2c1C	.	?	-6%	.	.	.
COc1ccc2c(c1)OC(C)(C)C(c1ccccc1)C2c1ccc(OCCN2CCCC2)cc1 (stereo not given)	3µM*	.	.	.	1.7µM*	.
COc1ccc(CC(=O)Nc2nc3ccc(F)cc3s2)cc1S(=O)(=O)N1CCOCC1	6.6µM*	6	0%	-2%	?	13µM*
Cc1ccccc1C(=O)c1cccn1CC(=O)NCCCN1CCc2ccccc2C1	32%	-19	-20%	2%	?	5%
COc1cccc2c1C(=O)c1c(O)c3c(c(O)c1C2=O)C[C@@](O)(C(C)=O)C[C@@H]3O[C@H]1C[C@H](N)[C@H](O)[C@H](C)O1	0.59µM*	-100*	-9%	-40%	0.37µM*	6.3µM*!
CN(C)c1ccc(C(=C2C=CC(=[N+](C)C)C=C2)c2c(O)c(S(=O)(=O)[O-])cc3cc(S(=O)(=O)O)ccc23)cc1	6µM*	.	.	.	?	.
C[C@@H](NC(=O)c1[nH]cnc1C(=O)Nc1cccc(Cl)c1)c1ccccc1	?	-79*	-17%	0%	?	0%
COc1cc2[nH]c3c(Cl)ncnc3c2cc1OC	?	-3	3%	-4%	?	-21%
Cc1ccsc1/C=N/NC(=O)c1c[nH]c2ccccc12	183%	152	-2%	-9%	49%	9%
Cc1ccc(Cl)cc1N1CCN(C(=O)C2CCN(S(=O)(=O)c3cccc4nonc34)CC2)CC1	.	-23	0%	.	.	.
Cc1ccc(S(=O)(=O)CCC(=O)N(CCN2CCOCC2)c2nc3ccccc3s2)cc1	126%	32	35µM*	1%	74%	11%
COc1ccc(-n2c(C)nc3c(cnn3-c3ccc(C)cc3)c2=O)cc1	5%	?	6%	-10%	?	?
COc1ccc(NC(=O)C(NS(=O)(=O)c2cccc3nsnc23)c2ccccc2)cc1 (stereo not given)	.	16	-2%	.	.	.
CCn1cnc2c(=O)oc3ccc(S(=O)(=O)Nc4ccc(OC)cc4)cc3c21	.	-2	2%	.	.	.
O=C(c1cc(COc2ccc3ncccc3c2)on1)N1CCC(O)CC1	203%	-82*	11%	-1%	5%	8.9µM*
Cc1cc(-c2ccc(NC(=O)[C@@H]3CCCC[C@@H]3C(=O)O)c(C)c2)ccc1NC(=O)[C@@H]1CCCC[C@@H]1C(=O)O	5%	-40	.	1%	18%	-10%
N#CCCSc1nc(N2CCOCC2)c2c(c1C#N)CCCC2	-7%[5.75 µM]	-34	10%	0%	2%	?
